# This is a sample that favours compounds with a hit; in the whole collection about 0.92% have one here.
# RECQ1 inh-1: RECQ1 (human) helicase inhibition. RECQ1 DNA unwinding, red fluorescence kinetic read. hit rate 0.54% among 240,000. Potency, µM (highest dose often 57.3 µM), actives largely listed as inhibitors. AID 2549; also: nearly all actives have a fitted effect of over 30% in size
#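 RECQ1T1 50 nM; forked duplex (20 bp + 30-nt ss tails) 200 nM, ATP 2 mM final; pH 8.0, 2 mM MgCl2, 2.5 ug/ml poly(dI-dC); 15 min compound preincubation; discontinuous kinetic read over 2 h at RT.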
# FEN1 inh: blocks human flap endonuclease 1; P39748; Recombinant FEN1 flap cleavage, fluorescence, 15 min; Potency, µM (highest dose often 114 µM), hits mostly inhibitors; hit rate 0.35% among 390,000; AID 588795; also: nearly all actives have a fitted effect of over 65% in size
#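 In this screen, 50 nM flap DNA substrate was added to 10 nM FEN1 pretreated with compound for 15 min at room temperature; cleavage was followed with reads at 0 and 15 min, and Hill fitting gave concentration–response parameters.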
# BLM inh-1: inhibitors of human Bloom syndrome helicase BLM; P54132; Potency, µM (top dose mostly 56.1 µM), most hits filed as inhibitors; recombinant BLM DNA unwinding, fluorescence dequenching; hit rate 0.2% among 350,000; also: nearly all actives have a fitted effect of over 35% in size
# APE1 inh-1: APE1 (human) endonuclease inhibition; P27695; recombinant APE1, TAMRA/BHQ-2 abasic DNA cleavage fluorescence; Potency, µM (titrated, usually from 65.8 µM), usual class: inhibitors; hit rate 0.35% among 350,000; AID 2517; also: nearly all actives have a fitted effect of over 55% in size
#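 Readout is kinetic fluorescence (ex 525, em 598 nm) from cleavage of 50 nM TAMRA/BHQ-2 THF abasic duplex by 0.75 nM APE1, compound added 15 min beforehand at RT.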
# TDP1 block: TDP1 (human) enzyme inhibition; recombinant TDP1, AlphaScreen DNA substrate cleavage; Potency, µM (top dose mostly 130 µM), hits mostly inhibitors; hit rate 0.28% among 350,000; AID 485290; also: nearly all actives have a fitted effect of over 40% in size
# Target sequence (Q9NUW8 whole entry, looked up): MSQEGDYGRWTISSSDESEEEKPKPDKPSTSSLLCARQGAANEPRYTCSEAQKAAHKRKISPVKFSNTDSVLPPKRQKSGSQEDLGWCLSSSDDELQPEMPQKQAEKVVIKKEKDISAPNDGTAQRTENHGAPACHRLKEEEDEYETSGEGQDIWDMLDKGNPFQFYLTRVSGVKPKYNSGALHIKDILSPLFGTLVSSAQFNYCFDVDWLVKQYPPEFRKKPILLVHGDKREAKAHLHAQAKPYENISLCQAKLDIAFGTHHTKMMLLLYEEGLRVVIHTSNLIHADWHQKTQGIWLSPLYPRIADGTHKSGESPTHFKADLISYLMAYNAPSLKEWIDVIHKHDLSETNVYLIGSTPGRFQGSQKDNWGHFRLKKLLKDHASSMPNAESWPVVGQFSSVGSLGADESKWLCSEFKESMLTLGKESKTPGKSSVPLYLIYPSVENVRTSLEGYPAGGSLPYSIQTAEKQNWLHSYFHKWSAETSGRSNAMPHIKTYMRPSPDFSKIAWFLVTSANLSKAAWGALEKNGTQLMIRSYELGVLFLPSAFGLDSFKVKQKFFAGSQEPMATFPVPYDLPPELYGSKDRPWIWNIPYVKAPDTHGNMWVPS
#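 Tdp1 1 nM final; 15 min RT w/ cpd; substrate 15 nM, 5 min; beads 10 ug/ml, 10 min; AlphaScreen read. Neg ctrl: no enzyme.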
# APE1 dye cs: counter-screen for APE1 inhibitors: DNA dye displacement; shares compounds with APE1 inh-1; DNA fluorescent dye displacement counterscreen, fluorescence; Potency, µM (doses to about 28.5 µM), usual class: inhibitors; hit rate 7% among 480;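 also: loss of thiazole orange fluorescence as the dye is displaced from duplex DNA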
# Endo IV inh: Endo IV (E. coli) inhibition counter-screen; shares compounds with APE1 inh-1; E. coli Endo IV, fluorogenic AP-site DNA cleavage; Potency, µM (titrated, usually from 27.1 µM), actives largely listed as inhibitors; hit rate 4% among 560; AID 2565
# APE1 inh-2: APE1 (human) endonuclease inhibition, confirmation; shares compounds with APE1 inh-1; purified APE1, fluorogenic abasic-site DNA cleavage; Potency, µM (titrated, usually from 57.1 µM), usual class: inhibitors; hit rate 44% among 750; AID 2572; also: nearly all actives have a fitted effect of over 30% in size
# APE1 FP inh: displaces DNA from human APE1 in FP assay; shares compounds with APE1 inh-1; APE1 binding to TAMRA-labelled double-stranded DNA, fluorescence polarization displacement; Potency, µM (top dose mostly 28.5 µM), usual class: inhibitors; hit rate 7% among 480
# BLM inh-2: BLM (human) helicase inhibition, confirmation; Potency, µM, usual class: inhibitors; hit rate 40% among 220; shares compounds with BLM inh-1; BLM DNA unwinding, fluorescence quenching, biochemical;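 also: strand separation dequenches TAMRA so unwinding raises red fluorescence; series mostly up to about 69 µM; nearly all actives have a fitted effect of over 45% in size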
# RECQ1 conf: confirmation of human RECQ1 helicase inhibitors; Potency, µM (doses to about 229 µM), hits mostly inhibitors; hit rate 28% among 610; RECQ1 helicase DNA unwinding, fluorescence; shares compounds with RECQ1 inh-1; also: nearly all actives have a fitted effect of over 45% in size
# ADP FP counter: counter-screen for RECQ1 inhibitors: ADP displacement; shares compounds with RECQ1 inh-1; ADP fluorescence polarization displacement counterscreen; Potency, µM (doses to about 228 µM), hits mostly inhibitors; hit rate 27% among 530; AID 2711; also: nearly all actives have a fitted effect of over 45% in size
# RECQ1 inh-2: RECQ1 helicase inhibition confirmed, round 2 | shares compounds with RECQ1 inh-1 | recombinant RECQ1 DNA unwinding, red fluorescence | Potency, µM (highest dose often 119 µM), usual class: inhibitors | hit rate 15% among 1,100 | AID 504841; also: nearly all actives have a fitted effect of over 50% in size
# Numbers stand for hits; 0 = inactive; ? = inconclusive; - = not tested or not shown; ! = not confirmed by another sample; [ ] = dose if it differs, or a comment. Calls follow the shape of the dose curve; as a rule, active = well fitted curve in the direction sought with a large enough effect; inconclusive = small, poorly fitted or top-dose-only effect, or another doubt; inactive = no such curve, though single readings can be large; an effect the other way counts as inactive or inconclusive.
SMILES,RECQ1 inh-1,FEN1 inh,BLM inh-1,APE1 inh-1,TDP1 block,APE1 dye cs,Endo IV inh,APE1 inh-2,APE1 FP inh,RECQ1 conf,ADP FP counter,RECQ1 inh-2,others
CNC[C@H](O)c1ccc(O)c(O)c1,17.8µM!,-,0,7.94µM!,44.7µM!,0,0,?,0,?,14.1µM,-,
COC(=O)c1cc2oc3ccccc3c2n1Cc1ccccn1,0,0,0,?,0,0,0,0,0,-,-,-,
Cc1cccc(NC(=O)CSc2nnc(-c3ccco3)c(-c3ccco3)n2)c1C,17.8µM,?,17.8µM,?,?,?,0,?,0,-,-,0,
O=C(OCC#CCSc1nnc(-c2cccc3ccccc23)o1)c1ccccc1,-,-,-,-,0,-,-,-,-,-,-,-,
CCOc1cc(N2CCOCC2)c(OCC)cc1NC(C)C(=O)N1CCN(CC)CC1 (configuration not stated),?,0,0,10µM,12.6µM,-,-,?,-,-,-,0,
O=C1CC(=O)N(Cc2ccco2)C(=S)N1,11.2µM,35.5µM,?,11.2µM,2.51µM,0,0,35.5µM,?,15.8µM,0,-,
C[N+]1(CC(=O)c2ccc(Cl)c(Cl)c2)CCOCC1,-,0,-,-,-,-,-,-,-,-,-,-,
O=c1cc(-c2ccc(O)cc2)oc2c([C@@H]3O[C@H](CO)[C@@H](O)[C@H](O)[C@H]3O)c(O)c([C@@H]3O[C@H](CO)[C@@H](O)[C@H](O)[C@H]3O)c(O)c12,0,0,0,?,0,-,-,-,-,-,-,-,
COc1ccc(C2=Nn3c(nnc3-c3cccc(OC)c3OC)SC2)c(OC)c1,0,-,0,0,0,-,-,-,-,-,-,-,
Cn1c(SCC(=O)Nc2ccc3nc(SCC(=O)N4CCCC4)sc3c2)nnc1-c1ccc(N)cc1,0.631µM,0,0,10µM,35.5µM,-,-,?,-,7.08µM,?,?,
COc1ccc(Cc2nnc(NC(=O)Cc3cccs3)s2)cc1OC,20µM,0,?,28.2µM,-,?,0,2µM,0,-,-,?,
CCN(CC)Cc1c(O)c(Cl)cc2c(C)cc(=O)oc12,?,0,0,12.6µM,12.6µM,0,0,28.2µM,0,-,-,56.2µM,
COc1ccc(N2Cc3cccc(C(=O)N4CCN(C(=O)c5ccco5)CC4)c3C2=O)cc1,10µM,0,17.8µM,10.6µM,11.2µM,-,-,28.2µM,-,39.8µM,?,15.8µM,BLM inh-2=22.9µM
O=C(c1cc(C(=O)c2ccco2)cc(C(=O)c2ccco2)c1)c1ccco1,35.5µM,0,0,31.6µM,?,0,0,?,0,-,-,0,
COc1ccc(C(=O)Nc2cccnc2)cc1,0,0,0,0,0,-,-,-,-,0,?,-,
CCCCCCN(C(=O)CCCCCN1C(=O)NC(c2ccc(-c3ccccc3)cc2)C(C(=O)OCc2ccccc2)=C1C)C(C(=O)NCCCC)c1ccc(OCC(=O)O)c(C(=O)O)c1 (configuration not stated),0,-,0,0,0,-,-,-,-,-,-,-,
COc1ccc(N=C2NC(=O)/C(=C\c3ccco3)S2)cc1,15.8µM,0,?,7.94µM,0,0,0,12.6µM,0,?,0,?,
Cc1ccc(CNC(=O)CCS(=O)(=O)c2ccc(Br)cc2)cc1,?,0,0,?,11.2µM,-,-,?,-,-,-,?,
O=C1C=C(NCc2ccc(Cl)cc2)CC(c2ccco2)C1 (configuration not stated),0,0,0,0,0,-,-,-,-,-,-,-,
CC[C@H]1C2=C3C(CC[C@H]4C(OCc5ccc(F)cc5C(F)(F)F)OC[C@](C)([C@@H]34)N(C(=O)OC(C)(C)C)C2)C2COC(=O)OCC21 (some centres not stated),0,-,0,0,0,-,-,-,-,-,-,-,
NC(=S)n1[nH]c(-c2ccc([N+](=O)[O-])cc2)c(N=Nc2ccccc2[N+](=O)[O-])c1=O,0,0,0,0,0,-,-,-,-,-,-,-,
C=C/C(C)=C/[C@@]1(C)SC(=O)C(C)=C1O,8.91µM,-,-,3.16µM,?,-,0,2µM,-,39.8µM,11.2µM,-,
CSc1nc(NCCOCCO)c2sc3nc(-c4ccco4)c4c(c3c2n1)CCC4,25.1µM,0,25.1µM,31.6µM,35.5µM,12.6µM,0,12.6µM,0,-,-,?,BLM inh-2=?
COc1ccc(-c2cc(C(=O)Nc3cc(C)on3)no2)cc1,0,0,0,0,0,-,-,-,-,-,-,-,
O=[N+]([O-])c1ccc(/C=C/C2=NN(c3ccccc3)C(c3ccco3)C2)o1 (configuration not stated),?,0,0,?,0,0,?,14.1µM,0,-,-,7.94µM,
SMILES,RECQ1 inh-1,FEN1 inh,BLM inh-1,APE1 inh-1,TDP1 block,APE1 dye cs,Endo IV inh,APE1 inh-2,APE1 FP inh,RECQ1 conf,ADP FP counter,RECQ1 inh-2,others
CN(C)CCP(=O)(c1ccccc1)c1ccccc1,0,0,0,0,0,-,-,-,-,-,-,-,
COc1ccc(/C=N/NC(=O)c2cc(O)c(O)c(O)c2)cc1Cn1cc([N+](=O)[O-])cn1,1.78µM,?,?,1.58µM,0,?,0,1.26µM,0,?,0,-,
Cn1c(SCC(=O)N/N=C/C=C/c2ccco2)nc2ccccc21,17.8µM,?,0,10µM,?,?,0,?,0,?,-,-,
CC(C)CNC1=CC(=O)CC(c2ccco2)C1 (configuration not stated),11.2µM,0,0,6.31µM,-,0,0,0,0,?,?,?,
O=[N+]([O-])c1ccccc1/C=N\Nc1nccs1,-,0,0,0,-,-,-,-,-,-,-,-,
N#C/C(=C\c1ccc(O)c([N+](=O)[O-])c1)c1nc2ccccc2s1,0,?,0,0,0,-,-,-,-,-,-,-,
O=c1nc2s/c(=C\c3ccco3)c(=O)n2nc1Cc1ccc(F)cc1,22.4µM,?,0,7.94µM,?,?,0,7.08µM,?,56.2µM,?,?,
CC(=O)Nc1cc(-c2nn3c(C)nnc3s2)ccc1C,0,0,0,0,0,-,-,-,-,-,-,-,
Nc1ccc(N(CCO)CCO)cc1,?,0,0,20µM,-,0,0,0,0,-,-,0,
Cc1ccc(NC(=O)CSc2nc(-c3ccc(C(C)(C)C)cc3)nc3cc(=O)[nH]n23)cc1C,-,0,0,-,0,-,-,-,-,-,-,-,
COc1cc(N(C)C)cc(CN(C)CCc2ccc([N+](=O)[O-])cc2)c1O,10µM,-,14.1µM,3.16µM,2.24µM,0,0,?,0,100µM,?,50.1µM,

# Screens from PubChem.
